Compounds without any hit were thinned out: in the full panel of roughly 79,000, 15% have a hit. Values without a mark were called inactive. Active and inactive are the calls of the source. Cut-off read from the data, not from the text of the source: active = growth inhibition above about 70%; inactive = the rest.
Legend:
[1] = NCI Yeast Anticancer Drug Screen. Data for the rad50 strain (AID 155);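 note: 0% = growth of vehicle-only cultures of the same strain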; settings: S. cerevisiae rad50 strain growth inhibition, hits give high values
Method in brief: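 Readout: growth inhibition relative to vehicle-treated cultures. Compound exposure was carried out in a genetically defined yeast strain deficient in DNA damage repair.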

[2] = NCI Yeast Anticancer Drug Screen. Data for the mec2-1 strain (AID 157); settings: S. cerevisiae mec2-1 strain, hits give high values
Method in brief: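 Compounds were applied to mec2-1 yeast cells. Their growth was then compared with that of vehicle-treated cultures to give growth inhibition.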

[3] = NCI Yeast Anticancer Drug Screen. Data for the sgs1 mgt1 strain (AID 161);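 note: 0% = growth of cultures given vehicle only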; settings: S. cerevisiae sgs1 mgt1 strain, hits give high values
Method in brief: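 This yeast growth screen uses a strain with defined DNA-repair lesions; compound-treated growth is compared with vehicle-treated growth.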

[4] = NCI Yeast Anticancer Drug Screen. Data for the cln2 rad14 strain (AID 165);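 note: 0% = growth equal to vehicle treated cultures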; settings: S. cerevisiae cln2 rad14 strain, hits give high values
Method in brief: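 Strain: cln2 rad14 yeast, altered in cell cycle control and DNA damage repair. Read-out: growth inhibition vs vehicle.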

[5] = NCI Yeast Anticancer Drug Screen. Data for the bub3 strain (AID 167); settings: S. cerevisiae bub3 mutant strain, hits give high values
Method in brief: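 Readout: yeast growth inhibition, expressed relative to vehicle-only wells. The test organism is a mutant strain from a panel with lesions in DNA repair or checkpoint genes.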

[6] = NCI Yeast Anticancer Drug Screen. Data for the mlh1 rad18 strain (AID 175); settings: S. cerevisiae mlh1 rad18 strain growth inhibition, hits give high values
Method in brief: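 A repair-deficient yeast strain is exposed to test compound, and growth is scored relative to vehicle-treated controls.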

[7] = at 5.0 µM (retest, dose inferred, filed as 0.5)
[8] = at 50.0 µM (retest, dose inferred, filed as 5.0)

Row | Compound | growth inhibition [1, 7] | growth inhibition [1, 8] | growth inhibition ([1]; at 50.0 µM) | growth inhibition [2, 7] [%] | growth inhibition [2, 8] | growth inhibition ([2]; at 50.0 µM) | growth inhibition [3, 7] | growth inhibition [3, 8] | growth inhibition ([3]; at 50.0 µM) | growth inhibition [4, 7] [%] | growth inhibition [4, 8] | growth inhibition ([4]; at 50.0 µM) | growth inhibition [5, 7] | growth inhibition [5, 8] | growth inhibition ([5]; at 50.0 µM) | growth inhibition [6, 7] | growth inhibition [6, 8] | growth inhibition ([6]; at 50.0 µM)
1 | Cc1ccc(/C=N/NS(=O)(=O)c2ccccc2)c(C)c1 | -27% | 25% | 30.6% | -10 | 1% | 18.9% | 1% | 15% | 15% | -23 | 42% | -25.8% | 3% | 41% | 11.1% | -11% | 46% | 36.9%
2 | COC(=O)NC1CCCCCCCCCCC1I (configuration not stated) | -4% | 97% (active) | 98.5% (active) | 14 | 99% (active) | 82.3% (active) | -5% | 99% (active) | 17.1% | 19 | 99% (active) | -2.05% | -5% | 99% (active) | 3.35% | 5% | 98% (active) | 99% (active)
3 | N#CC1C2CCC3(CC2CCN1C(=O)c1ccccc1)OCCO3 (configuration not stated) | -1% | 59% | 32.5% | -1 | 76% (active) | 72.2% (active) | -6% | 60% | 43% | -7 | 78% (active) | 71.8% (active) | 12% | 82% (active) | 82.8% (active) | -7% | 77% (active) | 60.9%
4 | O=C(C(=Cn1c(=S)[nH]c2ccc([N+](=O)[O-])cc21)C(=O)c1ccccc1)c1ccccc1 | -10% | 3% | 98% (active) | -14 | -2% | 92.5% (active) | -7% | 1% | 92.2% (active) | -23 | -17% | 74.8% (active) | -5% | 6% | 94.9% (active) | -4% | 0% | 96.3% (active)
5 | CCOC(=O)[C@@H](F)[C@H](Br)C(=O)OCC | 86% (active) | 99% (active) | 89.2% (active) | 58 | 100% (active) | 93.2% (active) | 75% (active) | 100% (active) | 88.4% (active) | 55 | 100% (active) | 89.2% (active) | 88% (active) | 100% (active) | 84.7% (active) | 80% (active) | 99% (active) | 93.2% (active)
6 | O=C(N/C(=C\c1cc(Cl)ccc1Cl)c1nc2ccc(Cl)cc2[nH]1)c1ccccc1 | 29% | 87% (active) | 93.2% (active) | 17 | 82% (active) | 96.5% (active) | 28% | 81% (active) | 93.8% (active) | 39 | 84% (active) | 91.9% (active) | 31% | 87% (active) | 94.7% (active) | 14% | 81% (active) | 96.5% (active)
7 | CC(=O)Nc1ccc(N=C2c3ccccc3-c3ccc(NC(C)=O)cc32)cc1 | 2% | 64% | 98.4% (active) | 0 | 52% | 77.3% (active) | -2% | 57% | 98.5% (active) | 3 | 28% | 43.4% | -1% | 53% | 87.8% (active) | -5% | 59% | 98.2% (active)
8 | CCCCOC(=O)c1ccc(O)c(OC)c1 | 3% | -13% | -19.8% | -10 | 4% | -3.2% | 0% | 6% | 5.25% | -5 | 2% | -43.9% | 85% (active) | 96% (active) | 95.7% (active) | 0% | 3% | -11.2%
9 | Cc1n[n+]([O-])c(C)cc1[N+](=O)[O-] | 0% | 50% | 93.7% (active) | 4 | 32% | 44.6% | 17% | 87% (active) | 85.6% (active) | -5 | 42% | 76.5% (active) | -8% | 16% | 65% | 58% | 94% (active) | 92.2% (active)

From PubChem BioAssay (NCI)
